Tests used:
[1] = target: Serine/threonine-protein kinase PAK 6 (Homo sapiens) (UniProt Q9NQU5); settings: at 1 µM;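 also: values are mean percent inhibition of PAK6 kinase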
[2] = system: Tyrosine-protein kinase ABL1 (Homo sapiens), P00519 [E255K]; settings: at 0.1 µM
[3] = system: Tyrosine-protein kinase ABL1 (Homo sapiens), P00519 [E255K]; settings: at 1 µM
[4] = system: Tyrosine-protein kinase ABL1 (Homo sapiens), P00519 [H396P]; settings: at 0.1 µM
[5] = system: Tyrosine-protein kinase ABL1 (Homo sapiens), P00519 [H396P]; settings: at 1 µM
[6] = system: Tyrosine-protein kinase ABL1 (Homo sapiens), P00519 [M351T]; settings: at 0.1 µM
[7] = system: Tyrosine-protein kinase ABL1 (Homo sapiens), P00519 [M351T]; settings: at 1 µM
[8] = system: Tyrosine-protein kinase ABL1 (Homo sapiens), P00519 [Q252H]; settings: at 0.1 µM
[9] = system: Tyrosine-protein kinase ABL1 (Homo sapiens), P00519 [Q252H]; settings: at 1 µM
[10] = system: Tyrosine-protein kinase ABL1 (Homo sapiens), P00519 [T315I]; settings: at 0.1 µM

Sequence of Serine/threonine-protein kinase PAK 6 (Homo sapiens) (Q9NQU5 whole entry, looked up): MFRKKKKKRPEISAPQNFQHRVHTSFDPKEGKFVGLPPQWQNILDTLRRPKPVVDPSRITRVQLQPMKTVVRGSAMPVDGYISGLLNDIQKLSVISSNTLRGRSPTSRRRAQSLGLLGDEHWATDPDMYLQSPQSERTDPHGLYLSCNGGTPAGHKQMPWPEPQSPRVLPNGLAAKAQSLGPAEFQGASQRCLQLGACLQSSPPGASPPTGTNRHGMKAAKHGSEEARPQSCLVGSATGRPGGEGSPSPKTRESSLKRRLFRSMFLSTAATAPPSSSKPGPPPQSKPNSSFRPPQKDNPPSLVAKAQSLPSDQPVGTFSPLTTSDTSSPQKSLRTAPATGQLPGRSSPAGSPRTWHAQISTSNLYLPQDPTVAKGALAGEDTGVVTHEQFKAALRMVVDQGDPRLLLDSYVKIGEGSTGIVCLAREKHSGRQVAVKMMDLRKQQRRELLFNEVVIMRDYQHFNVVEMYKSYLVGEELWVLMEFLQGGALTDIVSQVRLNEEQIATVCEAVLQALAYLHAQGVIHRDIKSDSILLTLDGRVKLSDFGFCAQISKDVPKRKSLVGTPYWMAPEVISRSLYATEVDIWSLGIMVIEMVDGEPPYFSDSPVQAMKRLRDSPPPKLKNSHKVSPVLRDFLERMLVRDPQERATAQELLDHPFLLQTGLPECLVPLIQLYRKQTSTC

SMILES	inhibition [1] [%]	inhibition [2] [%]	inhibition [3] [%]	inhibition [4] [%]	inhibition [5] [%]	inhibition [6] [%]	inhibition [7] [%]	inhibition [8] [%]	inhibition [9] [%]	inhibition [10] [%]
Fc1ccc(-c2nc3n(c2-c2ccncc2)CCS3)cc1	-7.43	1.52	4.79	2.85	3.2	1.2	4.76	2.91	5.38	1.83
C#Cc1cccc(Nc2ncnc3ccc(OCCCCNCCS(C)(=O)=O)cc23)c1	-2.58	4.64	19.7	7.05	23	4.14	19.2	6.79	22.7	3.9
O=C1NC(=O)C(c2cccc(Cl)c2)=C1Nc1ccc(Cl)c(C(=O)O)c1	-4.4	1.78	3.24	2.08	6.18	2.29	5.05	2.43	4.98	1.3
CCS(=O)(=O)c1ccc(OC)c(Nc2ncc(-c3cccc(-c4ccccc4F)c3)o2)c1	1.97	40.6	84.4	34.5	82	44.6	86.9	37.9	84.6	1.82
COc1cc2ncn(-c3cc(OCc4cccs4)c(C(N)=O)s3)c2cc1OC	11	2.64	29.8	10.9	51.6	7.47	50.4	8.78	46.3	12.2
COc1cc(Nc2ncc3c(C)nc(-c4cccc(C(F)(F)F)c4)n3n2)cc(OC)c1OC	11.2	2.21	7.54	5.06	12.7	1.36	10.8	4.02	13.4	3.13
NCc1ccc(-n2c(-c3nonc3N)nc3cnccc32)cc1	-0.18	3.58	2.62	5.81	0.32	3.87	0.32	4.57	1.69	2.95
N#Cc1ccc(Oc2nccc(-c3c(-c4ccc(F)cc4)ncn3C3CCNCC3)n2)cc1	-7.23	2.37	3.79	3.91	5.59	2.13	4.25	4	6.46	3.62
COc1cc(Nc2ncc(-c3ccccc3)o2)cc(OC)c1OC		5.32	36.8	12.7	61.5	14.3	61.2	11.2	57.7	1.79
O=C(Nc1n[nH]c2nc(-c3ccco3)ccc12)C1CC1	3.45	2.26	5.68	3.89	10.4	4.48	15	4.58	9.24	2.66
O=C1Nc2ccc(I)cc2C1=Cc1cc(Br)c(O)c(Br)c1		1.89	6.01	4.06	6.63	1	4.74	3.44	7.29	2.84
Cc1nnc(-c2ccc(C)c(-c3ccc(C(=O)NCc4ccc(Cl)cc4)cc3)c2)o1		2.64	6.05	3.3	11.6	-1.14	1.63	2.54	4.45	2.23
C[C@@H](Oc1cc(-n2cnc3ccc(OCC4CCN(C)CC4)cc32)sc1C(N)=O)c1ccccc1Cl	-3.14	0.13	4.51	2.87	9.39	-0.56	5.2	4.18	8.32	-2.27
NS(=O)(=O)c1ccc(Nc2cc(-c3ccc(O)c(F)c3)n[nH]2)cc1	-3.83	1.72	14.8	2.42	27.3	4.46	30.5	1.52	20	0.21
O=C(Nc1ccc(Oc2ccc3[nH]c(NC(=O)c4ccccc4)nc3c2)cc1)Nc1cc(C(F)(F)F)ccc1F	3.44	3.28	27	17	71	44.6	79.8	38.4	74.6	36.6
Fc1ccc(-c2ncn(C3CCNCC3)c2-c2ccnc(Oc3ccc4c(c3)OCO4)n2)cc1	-5.42	2.98	4.48	5.49	7.54	1.29	3.88	4.09	6.75	3.51
O=C(Nc1n[nH]c2nc(-c3ccc(O)cc3)c(Br)cc12)C1CC1	8.5	21	66.4	38.5	81	37.4	81	37.5	82.4	43.5

From ChEMBL document CHEMBL1961873, “Compounds: GSK PKIS; Assays: Nanosyn kinase panel” (2012)
